# Test results: PubChem BioAssay (EPA / NIEHS)
# “And” between values parts separate entries of the source, which are not always exact repeats. Equal entries are not always repeated. More than one record can exist for a structure, and the calls need not agree. The source made the active and inactive calls. Rule for the calls: active = hit-call score of the fitted dose curve at least 0.9, where 1 is the maximum; inactive = score below 0.9.
# Test: ATG_AP_1_CIS: Attagene CIS-FACTORIAL HepG2 Assay for human Activator Protein 1 (AP-1) (AID 2282931)
# Details: HepG2 Attagene cis-factorial AP-1 reporter mRNA; actives raise or lower the signal
# Procedure, shortened: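 Reporter transcripts were measured 24 h after dosing by RT-PCR and capillary electrophoresis of fluorescent fragments. Cells: HepG2 carrying transfected cis-regulated reporter constructs reading endogenous factor activity. Gain or loss fitted against DMSO.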
Compound,AC50,outcome
CC(C)(C)CC(C)(C)c1ccc(O)c(-n2nc3ccccc3n2)c1,58.3 µM (active),
C[C@@H]1C[C@H]2[C@@H]3CCC4=CC(=O)C=C[C@]4(C)[C@@]3(F)[C@@H](O)C[C@]2(C)[C@@]1(O)C(=O)COP(=O)(O)O,,inactive
OC1CCC(C2CCCCC2)CC1 (stereo not drawn),162 µM (active) and 149 µM (active),inactive
NCC(F)(F)C(F)(F)C(F)(F)C(F)(F)C(F)(F)C(F)(F)C(F)(F)F,,inactive
CCCCCCCC(=O)O,,inactive
Cc1cc(C)c(O)c(C)c1,,inactive

# Test: ATG_AP_2_CIS: Attagene CIS-FACTORIAL HepG2 Assay for human Activator Protein 2 (AP-2) (AID 2282932)
# Details: HepG2 AP-2 cis-reporter, Attagene transcription factor profiling; actives raise or lower the signal
# Procedure, shortened: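 Transiently transfected HepG2 cells are exposed to chemical for 24 h. Reporter transcripts are then measured as fluorescence following RT-PCR and capillary separation, and gain- or loss-of-signal is fitted relative to DMSO.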
row,Compound,outcome
1,CCCCC(CC)COC(=O)CCCCC(=O)OCc1ccccc1 (stereo not drawn),inactive
2,FC(F)(I)C(F)(F)C(F)(F)C(F)(F)C(F)(F)C(F)(F)I,inactive
3,Cc1oc(-c2ccccc2)nc1CCOc1ccc(C[C@H](Nc2ccccc2C(=O)c2ccccc2)C(=O)O)cc1,inactive
4,CN1CCC[C@H]1c1cccnc1,inactive
5,COCC(C)OCC(C)O (stereo not drawn),inactive
6,CN1CCN(c2ccccc2/C=C2\SCCN(c3ccc(Cl)c(Cl)c3)C2=O)CC1,inactive
7,CC(C)(C)CC(C)(C)c1ccc(O)c(-n2nc3ccccc3n2)c1,inactive
8,C[C@@H]1C[C@H]2[C@@H]3CCC4=CC(=O)C=C[C@]4(C)[C@@]3(F)[C@@H](O)C[C@]2(C)[C@@]1(O)C(=O)COP(=O)(O)O,inactive
9,CCc1nn(C2CCCCC2)c2cc(C3(C#N)CCC(C(=O)O)CC3)ccc12 (stereo not drawn),inactive
10,N#C[C@@H]1CC(F)(F)CN1C(=O)CNC1CC2CCC(C1)N2c1ncccn1 (stereo partly drawn),inactive
11,CCCCCCCCC(=O)O,inactive
